Pf growth 96h: Primary qHTS for delayed death inhibitors of the malarial parasite plastid, 96 hour incubation; P. falciparum luciferase reporter growth, 96 h; actives 6.9% (n = 320,000); Potency, µM (doses to about 28.7 µM), for inactives: top-dose activity change, negative = inhibition, hits mostly inhibitors; further: potency means the concentration at half of the fitted maximal effect
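Delayed-death screen, second-generation endpoint: infected erythrocytes, 2% hematocrit, 0.05% parasitemia final; 96 hours at 37 C, 5% CO2; luciferase detection reagent; luminescence decrease equals reduced growth.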
HCMV inh: qHTS Assay for inhibitors of the human cytomegalovirus (HCMV) | activity change, negative = inhibition, % at 57.5 µM | AID 1259415, 2018 | HFF cells, HCMV-luciferase reporter, 72 h; active compounds read low | actives 4.5% (n = 410,000); in the data active means activity change below about -60%; inconclusive means no clear call, values can overlap the other calls; inactive means above about -39%
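Compounds were evaluated in HFFs infected with an HCMV luciferase reporter virus (MOI 1 PFU/cell). Luciferase in lysates collected 72 h post infection served as the replication measure.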
LASV entry inh: qHTS for Inhibitors of binding or entry into cells for Lassa Virus; Lassa virus pseudotype entry inhibition, cell reporter; Potency, µM (series often up to 37.9 µM), for the others: at the highest dose activity change, negative = inhibition, actives largely listed as inhibitors; actives 1.2% (n = 300,000); AID 540256, 2011; calls by dose curve; tested in HEK293 cells; further: potency means the concentration at half of the fitted maximal effect; nearly all actives have a fitted effect of over 50% in size
HCV inh: qHTS Assay for Inhibitors of Hepatitis C Virus (HCV). Potency, µM (titrated, usually from 41.8 µM), inactives show at the top dose activity change, negative = inhibition, actives largely listed as inhibitors. actives 3.4% (n = 340,000). Huh7.5.1 HCVcc-Cre infection, luciferase reporter, 44 h; further: potency means the concentration at half of the fitted maximal effect
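Cells (1,000/well) were plated 4 h before compound, then infected with HCVcc-Cre virus (~0.5 moi). After 44 h further culture, infection was read as luciferase luminescence following a 15 min substrate incubation at room temperature.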
Pf growth 48h: Primary qHTS for delayed death inhibitors of the malarial parasite plastid, 48 hour incubation | P. falciparum luciferase growth in erythrocytes, 48 h | Potency, µM (doses to about 28.7 µM), inactives show at the highest dose activity change, negative = inhibition, usual class: inhibitors | actives 5.9% (n = 310,000) | AID 504832, 2011; further: potency means the concentration at half of the fitted maximal effect
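Growth was read as firefly luciferase luminescence after a 48 h, 37 C, 5% CO2 exposure of compounds to reporter-bearing P. falciparum cultures (0.1% parasitemia, 2% hematocrit final) in Albumax-supplemented RPMI 1640.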
MARV entry inh: qHTS for inhibitors of binding or entry into cells for Marburg Virus. Marburg virus pseudotyped entry inhibition, cell reporter. Potency, µM (series often up to 37.8 µM), for the others: at the top dose activity change, negative = inhibition, most hits filed as inhibitors. actives 1.8% (n = 300,000); calls by dose curve; tested in HEK293 cells; further: potency means the concentration at half of the fitted maximal effect
Starred values were filed as active, the others as inactive; ? = inconclusive; . = not tested or not shown; [ ] = another dose, or the depositor's remark. A selection: hits, their analogues and other compounds. The true share with any hit is near 14%. Unless noted, the call rests on the fitted dose curve; in most records, active means well fitted inhibition curve with a large enough effect; inconclusive means small, poorly fitted or top-dose-only effect, or another doubt; inactive means no such curve, though single readings can be large or run the other way. On the % scale 0 is the no-effect control and ±100 the full control effect.

SMILES	Pf growth 96h	HCMV inh	LASV entry inh	HCV inh	Pf growth 48h	MARV entry inh
CCN1C(=O)[C@H]2[C@@H](c3ccc(-c4ccc(Cl)c(Cl)c4)cc3)N[C@@](Cc3ccccc3)(C(=O)OC)[C@H]2C1=O	?	22.7	.	?	?	.
CC(CCc1ccccc1)NC(=O)c1ccc(NC(=O)c2ccccc2)cc1 (stereo not drawn)	-12.9%	-31.4	?	-10.7%	?	?
O=S(=O)(NCCc1c[nH]c2ccccc12)c1ccc(F)cc1	.	16.7	.	0.6%	.	.
COc1cc(Br)c(C(C)NC(=O)c2cccc(Br)c2)cc1OC (stereo not drawn)	1.65µM*	?	-9.4%	?	1.85µM*	?
O=S(=O)(C(=CNc1ccccc1)S(=O)(=O)c1ccccc1)c1ccccc1	10.4µM*	?	-7.2%	-2.7%	-7.1%	-12.8%
C=CCNC(=S)/N=c1/ccccn1C	?	-98.2*	0.9%	17.2%	4.3%	4.0%
COc1ccc(-c2ccc3c(c2)C2CC3CCN2)cc1 (stereo not drawn)	.	-31.5	.	8.0%	.	.
COc1ccc(-c2noc(Cn3c(=O)c4ccccc4n(CC(=O)Nc4cccc(C(F)(F)F)c4)c3=O)n2)cc1	.	-10.7	-31.6%[46.1 µM]	.	.	.
Cc1c2cnn(CC(=O)Nc3cccc(C(F)(F)F)c3)c(=O)c2c(C)n1Cc1ccccc1Cl	.	-4.9	19.1%[46.1 µM]	.	.	?
Nc1sc2c(c1C(=O)NC1CC1)CCCC2	.	-18.4	.	-1.9%	.	.
CCc1ccc(NC(=O)CSC2=Nc3ccccc3C3=NC(CCC(=O)NCc4ccccc4OC)C(=O)N23)cc1 (stereo not drawn)	.	13.2	14.1%[46.1 µM]	.	.	.
CCn1c(Oc2ccccc2)nc2c1c(=O)n(C)c(=O)n2C	-24.3%	-60.1*	3.2%	-8.1%	30.5%	12.4%
NC(CC(=O)O)c1ccc(Br)cc1 (stereo not drawn)	9.28µM*	9.3	0.8%	14.1%	3.0%	-11.1%
C/C(=N\NC(N)=S)C12CC3CC(CC(C3)C1)C2	5.22µM*	-68.7*	?	?	.	?
Cn1c(=O)c(=O)n(C)c2cc(NC(=O)c3cccc(F)c3)c(Cl)cc21	.	-19.3	-1.2%[46.1 µM]	.	.	3.3%[46.1 µM]
CCOc1ccc2oc(C(=O)N(C)CC(=O)Nc3ccc(OCC)c(OCC)c3)c(C)c2c1	11.7µM*	15.5	-10.7%[46.1 µM]	?	?	-24.4%
COc1cc(CN2CCC(CO)(CCOc3ccccc3)CC2)cc(OC)c1	11.7µM*	?	.	-22.3%	11.7µM*	.
COC(=O)C1=CN(c2ccc(F)cc2)C=C(C(=O)OC)C1c1cccc(Br)c1	-13.8%	3.5	?	?	11.7µM*	?
COc1ccc(C(=O)NC(=S)NC(C)(C)C)cc1Br	5.22µM*	19.2	-4.7%	?	?	-3.5%
CCSc1ccc([C@@H]2[C@@H]3C(=O)N(C)C(=O)[C@@H]3[C@]3(C(=O)OC)CCCCN23)cc1OC	.	14.6	.	-7.1%	.	.
Cc1ccc(-c2csc(N3CCC[C@@H]3C(=O)NCCn3c(-c4ccncc4)nc4ccccc43)n2)cc1	3.29µM*	-8.4	.	?	?	.
O=C(CN1CCN(Cc2ccc3c(c2)OCO3)CC1)Nc1cc(S(=O)(=O)N2CCCC2)ccc1Cl	?	?	-6.2%	6.31µM*	?	?
Cc1cccc(C)c1NC(=O)C(c1ccccc1)N(C)CCc1ccccc1 (stereo not drawn)	.	-1.0	.	.	.	.
CCOC(=O)CCN1C(=O)[C@H]2[C@H]3[C@H](O)[C@H](O)C/C(=N\NC(=O)OCc4ccc(OC)cc4)[C@H]3CC[C@H]2C1=O	.	.	.	.	.	22.5%[14.2 µM]
COc1ccc(Cc2nc3ccc(C(=O)NC(C)C)cc3o2)cc1	.	135.3	.	-2.4%	.	.
O=S(=O)(c1ccccc1)N1C2CCC1CC(O)(c1cccnc1)C2 (stereo not drawn)	2.33µM*	2.6	-2.7%	2.7%	3.9%	11.2%[46.1 µM]
COc1ccc2c(c1)C(=O)[C@@H](OC(=O)Nc1cc(OC)c(OC)c(OC)c1)[C@H](c1ccc(OC)c(Br)c1)O2	.	.	.	.	.	-20.8%[14.2 µM]
Cc1ccc(C(=O)N(CC(=O)NC2CCCC2)Cc2cccs2)s1	1.47µM*	11.7	7.9%	-21.3%	-8.8%	11.3%

High-throughput results as filed in PubChem.
